Potency and affinity values are given separately. Results filed as inconclusive are left out. Where a call stands in place of a potency, no number is given. Calls of active or inactive are those of the source.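 How the source made its calls: active means active in every separate test run, each with half-maximal potency at or under twice its top valid dose; inconclusive means the separate test runs give conflicting calls; inactive means inactive in every test run, including signal rising instead.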

This assay is described as follows: Cryptococcus growth inhibition by alamar blue – cell lysis, cherry-picks, replicate tests, mechanism study for C. neoformans antifungal project, dose response (AID 686999). The conditions noted are these: 72 h; series mostly up to 35 µM.
`O=C(Cc1ccccc1)N[C@H]1C=C[C@@H](CC(=O)N2CCOCC2)O[C@@H]1CO`: the call was inactive.
In the case of `COc1ccccc1NC(=S)NCc1ccc(Cl)cc1` it was “inactive”.
For `S=C(NCCCc1ccccc1)Nc1ccccc1` the value was “inactive”; for `COC(=O)C1=C(C)N(Cc2ccc(Cl)cc2)C(=S)NC1c1cccc(Cl)c1` (stereo unspecified), “inactive”.
For the molecule `COc1cccc(NC(=S)N2CCC(Cc3ccccc3)CC2)c1`, the result was inactive.
For `COc1ccc(C(=O)NC(=S)Nc2ccccc2N2CCCCC2)cc1[N+](=O)[O-]` the value was “inactive”; for `S=C(Nc1ccc(Cl)cc1Cl)Nc1ccccc1Oc1ccccc1`, “inactive”; for `O=C(NC(=S)Nc1ccccc1N1CCOCC1)c1cccc([N+](=O)[O-])c1`, “inactive”.
In the case of `O=C(NC(=S)Nc1cc(Cl)ccc1N1CCOCC1)c1ccccc1[N+](=O)[O-]` it was “inactive”; in that of `COC(=O)C1=C(C)N(CC(C)C)C(=S)NC1c1ccc(F)cc1` (stereo unspecified), “inactive”.
In the case of `COC(=O)C1=C(C)N(Cc2ccc(F)cc2)C(=S)NC1c1cccc(Cl)c1` (stereo unspecified) it was “inactive”; in that of `COC(=O)C1=C(C)N(Cc2ccccc2)C(=S)N[C@H]1c1cccc(F)c1`, “inactive”.
With `O=C(NC(=S)NCC1COc2ccccc2O1)c1ccc(Cl)cc1` (stereo unspecified), the call was inactive.
For `CCc1nc(N2CCCCC2C)c2oc3ccccc3c2n1` (stereo unspecified) the value was “inactive”; for `O=C(NCCN1CCCCC1)[C@H]1N[C@H]2c3ccc(-c4ccncc4)c(=O)n3C[C@H]2[C@@H]1CO`, “inactive”; for `Cc1cc(C(=O)NC(=S)Nc2ccccc2N2CCOCC2)ccc1[N+](=O)[O-]`, “inactive”.
Take `O=C(NC(=S)Nc1ccccc1N1CCCC1)c1ccc([N+](=O)[O-])cc1`: the call was inactive.
As for `Cc1ccc(C(=O)NC(=S)Nc2ccc(N3CCOCC3)cc2)cc1`, the call was inactive.
As to `Cc1cc(C)c2nc(N3CCN(C(=O)c4cccs4)CC3)sc2c1`, the result was inactive.
In the case of `Fc1ccccc1NC(=S)NN(Cc1ccccc1)c1ccccc1` it was “inactive”; in that of `O=C(NC(=S)Nc1ccccc1N1CCCC1)c1ccccc1[N+](=O)[O-]`, “inactive”.

Values taken from PubChem BioAssay AID686999 (Broad Institute, 2013).
